Experimental data published in PubChem BioAssay AID687043 (Milwaukee Institute for Drug Discovery, 2013).
Among all 16,000 compounds or so, about 250 (1.6%) were called active. Only a selection was taken, and actives are over-represented in it overall. Unmarked numbers belong to inactive results.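 The calls were made as follows: active = inhibition above the average over every tested compound plus 3 SD (cut at about 40% in these data); inactive = the rest.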

Each compound was assayed on Hepatitis C virus NS3 helicase (assay: HCV NS3 helicase inhibitors, primary screen, biochemical, fluorescence polarization, ChemBridge library (AID 687043)). Conditions: NS3h Cy5-dT15 DNA binding, at 100 µM, stronger effect = higher value.

SMILES | inhibition
Cc1cc(C)cc(N2C(=O)NC(=O)/C(=C\c3ccc(F)cc3)C2=O)c1 | 21.8%
O=C1NC(=Nc2ccc(F)cc2)S/C1=C\c1cccs1 | 12.6%
CCOc1ccccc1NC(=O)CN(c1ccc(OC)cc1)S(=O)(=O)c1ccc(C)cc1 | 13.8%
CCCCNC(=O)C(=O)NCCCOC(C)C | 4.2%
CC(=O)Nc1ccc(NC(=S)NC(=O)/C=C/c2ccccc2)cc1 | -21.9%
COc1ccc(C2CC(=O)C3=C(C2)Nc2ccccc2NC3c2cccc(Cl)c2)cc1 (centres undefined) | 9.2%
CCc1c(C)nc2cc(-c3cccs3)[nH]n2c1=O | -7.2%
Cc1ccccc1OCC(=O)Nc1ccc(OC(F)(F)F)cc1 | 2.3%
O=c1oc2ccc3ccccc3c2cc1-c1ccc(I)cc1 | 4.2%
COc1ccc(C(=O)Nc2ccc(Br)cc2C)c(OC)c1 | 24.4%
OCCNC1CCCc2c1[nH]c1ccc(-c3ccccc3)cc21 (centres undefined) | 2.8%
COc1ccc(CNS(=O)(=O)c2ccc(Cl)cc2)cc1 | -5%
O=C1CS/C(=N/N=C\c2ccc([N+](=O)[O-])cc2)N1c1ccc(O)cc1 | 9.1%
O=C(NC(=S)Nc1ccc2oc(-c3ccc(Br)cc3)nc2c1)c1ccco1 | 17%
COc1cc(/C=C2/SC(=S)N(C)C2=O)ccc1OC(=O)c1cccs1 | 2.6%
CCOC(=O)c1ccc(NC(=O)CN(c2cccc([N+](=O)[O-])c2)S(=O)(=O)c2ccccc2)cc1 | 24.9%
Cc1ccc2c(C)[n+](C)ccn12 | 15.6%
O=C(NC(=S)Nc1ccc2oc(-c3cccnc3)nc2c1)c1ccc(Cl)cc1 | -3.5%
O=C(c1ccncc1)N1N=C(c2ccc(Cl)cc2)CC1(O)C(F)(F)F (centres undefined) | 13.4%
COC(=O)C(NC(=O)c1ccccc1)C12CC3CC(CC(C3)C1)C2 (centres undefined) | 7.5%

SMILES | inhibition
O=C(NCc1ccccc1)C1CC(=O)N(c2ccc(Cl)cc2)C1 (centres undefined) | 2.8%
COC(=O)c1cc(NC(=O)c2ccc(OC)cc2)cc(C(=O)OC)c1 | 1.9%
CC(C)c1ccc(/C=C(\C(=O)c2ccccc2Cl)c2nc3ccccc3o2)cc1 | 10.6%
CCN(CC)c1ccc(NC(=O)/C(=C\c2ccccc2)NC(C)=O)cc1 | 56.6% (active)
Cc1ccc(CCC(=O)Nc2ncc(Cc3ccc(F)cc3)s2)o1 | -10.4%
O=C(CN(c1cccc(Br)c1)S(=O)(=O)c1ccccc1)N1CCOCC1 | 3.1%
CSc1nsc(SC)c1NC(=O)OCC1([N+](=O)[O-])COC(C)(C)OC1 | 3.2%
COC(=O)c1ccccc1NC(=O)c1ccc(Cl)cc1 | -2.8%
O=C(Nc1c(F)cc(F)cc1Br)c1cc2n(n1)C(C(F)(F)F)CC(c1cccs1)N2 (centres undefined) | 11.4%
COc1ccc(C2(CNC(=O)c3ccc(F)cc3)CCCC2)cc1OC | 8.8%
COc1ccccc1N1CCN(C(=O)c2cnn3c2NC(c2ccc(Br)cc2)CC3C(F)(F)F)CC1 (centres undefined) | 7.2%
C=CCOc1ccccc1C=C1C(=O)NC(=O)NC1=O | 34.9%
Cc1ccc(C(=O)Nc2ccc(C(C)C)cc2)cc1C | 3.2%
Cc1nnc(Nc2ccc3c(c2)nc(C)n3Cc2ccccc2)c2ccccc12 | 2.2%
O=C1NC(=Nc2ccc(F)cc2)S/C1=C/c1ccc(Br)cc1 | 4.6%
O=C(NNC(=O)c1ccc(-c2ccccc2)cc1)Nc1ccccc1 | 6.7%
COc1ccccc1N1CCN(/N=C(/C)c2ccncc2)CC1 | -3.7%
CCN1C(=O)/C(=C\c2cn(CCOc3ccccc3)c3ccccc23)SC1=S | 11.7%
COc1cc(C(=S)N2CCOCC2)cc(OC)c1OC(=O)c1ccc(Br)cc1 | 15.4%
O=C(/C=C/c1cc2c(cc1Br)OCO2)c1cccc([N+](=O)[O-])c1 | 2.3%

SMILES | inhibition
CCOC(=O)c1ccc(-c2ccc(/C=C(/C#N)C(=O)Nc3ccc4ccccc4c3)o2)cc1 | -1.8%
Cc1ccc(COc2ccc3oc(C)c(C(=O)O)c3c2)cc1 | 5.2%
CC(=O)C1=C(C)NC(C)=C(C(C)=O)C1c1cn(-c2ccccc2)nc1-c1cccs1 | 15.6%
O=C(Nc1ccc(Cl)c(Cl)c1)Nc1nnc(-c2ccc(F)cc2)s1 | 21.5%
Cc1ccc(/C=C/C(=O)Nc2ccc(Br)cc2)o1 | 42.5% (active)
CCCC(=O)Nc1cccc(NC(=O)c2ccc(-c3ccc(Cl)cc3Cl)o2)c1 | 8.9%
COc1ccc(S(=O)(=O)NCCC(C)C)cc1 | 4.2%
O=C(Nc1nccs1)c1ccc(NC(=O)C2CCCCC2)cc1 | 12.5%
O=C1C2C3C=CC(C3)C2C(=O)N1/N=C\c1ccc(-c2ccccc2[N+](=O)[O-])o1 (centres undefined) | 10.6%
COc1ccc(C(=O)CSc2nc(C)cc(C)n2)cc1[N+](=O)[O-] | 18%
O=c1c(Cl)c(Cl)cnn1Cc1c(Cl)ccc(Cl)c1Cl | 5%
O=c1c2c(nc3cc(-c4cccc(F)c4)[nH]n13)CCS2 | 57.3% (active)
Cc1ccc(C(=O)C[n+]2cc(-c3ccccc3)n3c2CCCCC3)cc1 | 54.5% (active)
Cc1cc(NC(=O)c2ccc(-c3cccc([N+](=O)[O-])c3)o2)ccc1NC(=O)c1ccco1 | 14.7%
CC(C)Oc1ccc(/C=C(/NC(=O)c2ccccc2)C(=O)Nc2ccccc2)cc1 | 14.7%
CCOc1ccc(NC(=O)CC2S/C(=N/N=C3/CCCc4ccccc43)NC2=O)cc1 (centres undefined) | 16.3%
O=C(O)CC1S/C(=N\N=C2/C(=O)Nc3ccccc32)N(c2ccc(O)cc2)C1=O (centres undefined) | 1.8%
Cc1ccc([N+](=O)[O-])cc1NC(=O)C1CC1(c1ccccc1)c1ccccc1 (centres undefined) | 1.8%
COc1ccc(-c2noc(-c3ccc(Br)cc3)n2)cc1 | 3.3%
